The source of these data is PubChem BioAssay (NCATS).

Where “and” joins values, the source holds several entries; their conditions need not be identical. Equal values may be shown once. Results filed as inconclusive are left out. For part of these data: Measured potencies and affinities stand elsewhere. Calls of active or inactive are those of the source. Unless noted, the rule behind the calls is not given here.
Throughout, for efficacy: 0% is about no effect.

The first assay in a line: qHTS assay for small molecule agonists of the antioxidant response element (ARE) signaling pathway measured by Nrf2-dependant transcriptional activity (AID 720636; active = well fitted curve in the direction sought with a large enough effect in the repeat runs; an effect the other way counts as inactive or inconclusive;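 note: HepG2 cells with an ARE-driven luciferase reporter; % of control where 0% means no effect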). Conditions: ARE-luc HepG2, Nrf2 luciferase reporter, 16 h; series mostly up to 92.4 µM. The method in brief:
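HepG2 ARE-luc reporter line, 1% dialyzed FBS; 6 hr attachment at 37 C, compound pinned in, 16 hr at 37 C/5% CO2; ONE-Glo, 30 min RT, luminescence read.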
For orientation: In qHTS, concentration-response curves come from the screen itself.
Consider `C[C@]12CCC(=O)C=C1CC[C@@H]1[C@@H]2CC[C@@]2(C)[C@H]1CC[C@]2(C)O`, for which the molecule was classed as inactive.

Consider `CC1(C)C(C=C(Cl)Cl)C1C(=O)OC(C#N)c1cccc(Oc2ccccc2)c1` (configuration not stated), for which the molecule was classed as inactive.

As to `CC(C)c1cccc(C(C)C)c1O`, the molecule was classed as inactive.

Turning to `COP(=S)(OC)Oc1cc(Cl)c(Cl)cc1Cl`, the molecule was called inactive.

The next assay is described as follows: qHTS assay for small molecule agonists of the antioxidant response element (ARE) signaling pathway measured by Nrf2-dependant transcriptional activity - cell viability counter screen (AID 720653; active = well fitted curve in the direction sought with a large enough effect in the repeat runs; an effect the other way counts as inactive or inconclusive; note: % is set by controls: 0 for no effect and ±100 for the full control effect). Conditions: ARE-bla HepG2 viability, CellTiter-Glo ATP luminescence, 16 h; stronger effect = lower value. The method in brief: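 ARE-bla HepG2 cells treated with compounds for 16 h at 37C; this counter screen measures viability as intracellular ATP by CellTiter-Glo luminescence after 30 min at room temperature.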
Turning to `C[C@]12CCC(=O)C=C1CC[C@@H]1[C@@H]2CC[C@@]2(C)[C@H]1CC[C@]2(C)O`, the max response is 11% (inactive).

Turning to `CC1(C)C(C=C(Cl)Cl)C1C(=O)OC(C#N)c1cccc(Oc2ccccc2)c1` (configuration not stated), the max response is -2.42% (inactive).

In the case of `CC(C)c1cccc(C(C)C)c1O`, the max response is -3.43% (inactive).

As for `COP(=S)(OC)Oc1cc(Cl)c(Cl)cc1Cl`, the max response is -0.922% (inactive).

A short description of a further assay: qHTS Assay for Identifying Gametocytocidal Compounds (AID 743244; active = well fitted curve in the direction sought with a large enough effect; an effect the other way counts as inactive or inconclusive;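 note: % is set by controls: 0 for no effect and ±100 for the full control effect; actives lower the fluorescent signal which means gametocytes are killed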). Conditions: P. falciparum 3D7 stage III-V gametocytes, alamarBlue, 72 h; max response: stronger effect = lower value. In a few lines: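 In this qHTS viability screen, late-stage 3D7 gametocytes are incubated with compound for 72 h, then with alamarBlue for 24 h; reduced resorufin fluorescence marks killing.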
Take `O=c1[nH]cnc2[nH]ncc12`: the max response was -1.56% (inactive).

In the case of `C[C@]12CCC(=O)C=C1CC[C@@H]1[C@@H]2CC[C@@]2(C)[C@H]1CC[C@]2(C)O`, the max response is -12% (inactive) and -18.1% (inactive).

Take `COc1cccc([C@@]2(O)CCCC[C@@H]2CN(C)C)c1`: the max response was 5.95% (inactive).

For the molecule `CCN(CCO)CCn1c(Cc2ccccc2)nc2c1c(=O)n(C)c(=O)n2C`, the max response was 2.54% (inactive).

Take `COc1cc(CCN)cc(OC)c1OC`: the max response was 17.2% (inactive).

`c1ccc(CN2CCNCC2)cc1`: the max response is 8.43% (inactive).

Consider `O=C(CCCN1CCC2(CC1)C(=O)NCN2c1ccccc1)c1ccc(F)cc1`, for which the max response is -9.38% (inactive) and 8.83% (inactive).

Consider `CCCCCCCCCC(=O)O[C@H]1CC[C@H]2[C@@H]3CCC4=CC(=O)CC[C@@H]4[C@H]3CC[C@]12C`, for which the max response is 5.38% (inactive).

For the molecule `CC1(C)C(C=C(Cl)Cl)C1C(=O)OC(C#N)c1cccc(Oc2ccccc2)c1` (configuration not stated), the max response is -13.8% (inactive).

With `COP(=S)(OC)Oc1cc(Cl)c(Cl)cc1Cl`, the max response is -2.95% (inactive) and 7.49% (inactive).

A short description of the next assay: qHTS assay for cell viability of HEK293 cells (AID 743288; active = well fitted curve in the direction sought with a large enough effect; an effect the other way counts as inactive or inconclusive; note: % is set by controls: 0 for no effect and ±100 for the full control effect; nearly all actives have a fitted effect of over 50% in size). Conditions: ATP luminescence (CellTiter-Glo), 18 h, stronger effect = lower value. In a few lines: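 HEK293 parental, 2,000 cells/well; ≥5 h pre-incubation 37 C; pintool compound addition; 18 h, 37 C; CellTiter-Glo 30 min RT; luminescence read.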
On to `C[C@]12CCC(=O)C=C1CC[C@@H]1[C@@H]2CC[C@@]2(C)[C@H]1CC[C@]2(C)O`, for which the max response is -18% (inactive).

Regarding `CC1(C)C(C=C(Cl)Cl)C1C(=O)OC(C#N)c1cccc(Oc2ccccc2)c1` (configuration not stated), the max response is -3.3% (inactive).

For the molecule `CCOP(=S)(OCC)Oc1ccc2c(C)c(Cl)c(=O)oc2c1`, the max response was -5.48% (inactive).

Consider `CC(C)c1cccc(C(C)C)c1O`, for which the max response is -1.26% (inactive).

Consider `COP(=S)(OC)Oc1cc(Cl)c(Cl)cc1Cl`, for which the max response is -11.5% (inactive).

A further assay can be described thus: qHTS assay for cell viability of the p53RE-bla HCT-116 cell line (AID 743292; active = well fitted curve in the direction sought with a large enough effect; an effect the other way counts as inactive or inconclusive; note: % is set by controls: 0 for no effect and ±100 for the full control effect; nearly all actives have a fitted effect of over 55% in size). The following applies: p53RE-bla HCT-116 viability, ATP luminescence, 16 h; series mostly up to 95 µM. In a few lines:
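Luminescent ATP quantitation (CellTiter-Glo) served as the viability read-out; reagent was added after 16 h compound exposure at 37 C and read after 30 min at room temperature. Cells: p53RE-bla HCT-116, 4,000 per well.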
`C[C@]12CCC(=O)C=C1CC[C@@H]1[C@@H]2CC[C@@]2(C)[C@H]1CC[C@]2(C)O`: the Potency result was “inactive”.

Consider `CC1(C)C(C=C(Cl)Cl)C1C(=O)OC(C#N)c1cccc(Oc2ccccc2)c1` (configuration not stated), for which the Potency result is “inactive”.

On to `CC(C)c1cccc(C(C)C)c1O`, for which the Potency entry is “inactive”.

As to `COP(=S)(OC)Oc1cc(Cl)c(Cl)cc1Cl`, the Potency entry was “inactive”.

A further assay can be described thus: qHTS profiling of the MIPE4 collection as inhibitors of Plasmodium falciparum (3D7) proliferation (AID 743344).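 Note: scaled between DMSO vehicle wells and 0.29 µM artemisinin as full inhibition.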 Conditions: P. falciparum 3D7 in erythrocytes, SYBR Green DNA fluorescence, 72 h; at 28.5 µM (top of the series) unless noted. The method in brief:
(§1)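 Erythrocytes infected with P. falciparum (0.3% parasitemia, 2.5% hematocrit) incubated with compounds 72 h at 37 C, 5% CO2. Lysis with saponin/Triton buffer containing SYBR Green I, overnight at room temperature in the dark; DNA fluorescence (485/535 nm) normalised to 0.29 uM artemisinin and DMSO.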
Molecule `O=c1[nH]cnc2[nH]ncc12` displayed a parasite growth, % of DMSO control of 105%.

`CC(C)c1cccc(C(C)C)c1O` showed a parasite growth, % of DMSO control of 89.1%.

For `CC[N+](CC)(CC)CCOc1cccc(OCC[N+](CC)(CC)CC)c1OCC[N+](CC)(CC)CC`, the parasite growth, % of DMSO control was determined as 86%.

A further assay in a line: qHTS profiling of the MIPE4 collection as inhibitors of Plasmodium falciparum (DD2) proliferation (Rep 2) (AID 743346). Conditions: P. falciparum Dd2 in erythrocytes, SYBR Green DNA, 72 h; at 28.5 µM (top of the series) unless noted. The method in brief:
as §1
In the case of `O=c1[nH]cnc2[nH]ncc12`, the parasite growth, % of control (lower = inhibition) came to 153%.

As to `CC(C)c1cccc(C(C)C)c1O`, the parasite growth, % of control (lower = inhibition) came to 85.1%.

As for `CC[N+](CC)(CC)CCOc1cccc(OCC[N+](CC)(CC)CC)c1OCC[N+](CC)(CC)CC`, the parasite growth, % of control (lower = inhibition) was 133%.

Assay in the next assay: not given
Conditions: Ebola virus entry assay, green fluorescence channel.
Turning to `C[C@]12CC[C@H]3[C@@H](CCC4=CC(=O)CC[C@@H]43)[C@@H]1CC[C@@H]2OC(=O)CCc1ccco1`, the efficacy is -14.7% (inactive).

Consider `CC(C(=O)O)c1ccc2c(c1)CC(=O)c1ccccc1S2` (configuration not stated), for which the efficacy is 23.3% (inactive).

As to `O=c1[nH]cnc2[nH]ncc12`, the efficacy was -34% (inactive).

On to `C[C@]12CCC(=O)C=C1CC[C@@H]1[C@@H]2CC[C@@]2(C)[C@H]1CC[C@]2(C)O`, for which the efficacy was -23% (inactive).

Consider `Cc1c[nH]c2ccccc12`, for which the efficacy was -29.9% (inactive).

For the molecule `COc1cccc([C@@]2(O)CCCC[C@@H]2CN(C)C)c1`, the efficacy is -12.5% (inactive).

As for `COc1ccnc(CS(=O)c2nc3ccc(OC(F)F)cc3[nH]2)c1OC` (configuration not stated), the efficacy was -31.1% (inactive).

With `Cc1ccc2ccc(Cl)cc2n1`, the efficacy was 18.4% (inactive).

On to `CC(=O)[C@H]1CC[C@H]2[C@@H]3C[C@H](C)C4=CC(=O)CC[C@]4(C)[C@H]3[C@@H](O)C[C@]12C`, for which the efficacy was -17.9% (inactive).

In the case of `C[C@@H]1CC2=CC(=O)CC[C@@H]2[C@H]2CC[C@@]3(C)[C@@H](CC[C@]3(C)O)[C@@H]21`, the efficacy was 24.6% (inactive).

Consider `C[C@]12C=CC(=O)C=C1CC[C@@H]1[C@@H]2C(=O)C[C@@]2(C)[C@H]1CC[C@]2(O)C(=O)CO`, for which the efficacy was -19.9% (inactive).

For `CCN(CCO)CCn1c(Cc2ccccc2)nc2c1c(=O)n(C)c(=O)n2C`, the efficacy was 27.5% (inactive).

For `CCCC(=O)OCOC(=O)C1=C(C)NC(C)=C(C(=O)OC)C1c1cccc(Cl)c1Cl` (configuration not stated), the efficacy was 17.3% (inactive).

Turning to `NCCCC[C@H](N[C@@H](CCc1ccccc1)C(=O)O)C(=O)N1CCC[C@H]1C(=O)O`, the efficacy is -19.4% (inactive).

`COc1cc(CCN)cc(OC)c1OC`: the efficacy was 10.5% (inactive).

`c1ccc(CN2CCNCC2)cc1`: the efficacy is -15.2% (inactive).

As to `O=C(Oc1ccccc1)c1ccccc1O`, the efficacy is -17.4% (inactive).

Consider `O=C(CCCN1CCC2(CC1)C(=O)NCN2c1ccccc1)c1ccc(F)cc1`, for which the efficacy is -27.3% (inactive).

In the case of `O=C1c2ccccc2CCc2ccccc21`, the efficacy is 12.1% (inactive).

Regarding `CCCCCCCCCC(=O)O[C@H]1CC[C@H]2[C@@H]3CCC4=CC(=O)CC[C@@H]4[C@H]3CC[C@]12C`, the efficacy was 27.8% (inactive).

`CC1(C)C(C=C(Cl)Cl)C1C(=O)OC(C#N)c1cccc(Oc2ccccc2)c1` (configuration not stated): the efficacy was -14.1% (inactive).

`CNCc1ccccc1`: the efficacy is -19.2% (inactive).

`Cc1cc(C(C#N)c2ccc(Cl)cc2)c(Cl)cc1NC(=O)c1cc(I)cc(I)c1O` (configuration not stated): the efficacy is -32.3% (inactive).

For `O=S(=O)(O)c1ccc(O)cc1`, the efficacy is 20.2% (inactive).

As for `Oc1ccc(OCc2ccccc2)cc1`, the efficacy is 14.9% (inactive).

With `CCOP(=S)(OCC)Oc1ccc2c(C)c(Cl)c(=O)oc2c1`, the efficacy was 16.9% (inactive).

In the case of `CC(C)c1cccc(C(C)C)c1O`, the efficacy is -18.5% (inactive).

`CCCCCCCC/C=C/C(=O)O`: the efficacy was 20.4% (inactive).

Consider `CN1C[C@@H]2C[C@H]1CN2c1cc2c(cc1F)c(=O)c(C(=O)O)cn2C1CC1`, for which the efficacy is 18.4% (inactive).

Turning to `COc1cc(C(=O)NC2CCCNC2)cc(OC)c1OC` (configuration not stated), the efficacy was -16% (inactive).

Regarding `O=C1CC(c2ccc(Cl)cc2)CC(=O)N1`, the efficacy was -27.6% (inactive).

For `COP(=S)(OC)Oc1cc(Cl)c(Cl)cc1Cl`, the efficacy was -14% (inactive).

As for `N[C@@H](CCC(=O)N[C@@H](CS)C(=O)NCC(=O)O)C(=O)O`, the efficacy is -20.9% (inactive).

With `CC(=O)O[C@]1(C(C)=O)CC[C@H]2[C@@H]3C[C@H](C)C4=CC(=O)CC[C@]4(C)[C@H]3CC[C@@]21C`, the efficacy was 38.2% (inactive).

For the molecule `CCN1CCC[C@H]1CNC(=O)c1cc(S(N)(=O)=O)ccc1OC`, the efficacy is -21.3% (inactive).

`CC(=O)OC[C@H]1O[C@@H](OC(C)=O)[C@H](OC(C)=O)[C@@H]1OC(C)=O`: the efficacy is 18.7% (inactive).

As to `Cc1nc2c([nH]1)c(=O)n(C)c(=O)n2Cc1ccco1`, the efficacy was 40.2% (inactive).

For `CC[N+](CC)(CC)CCOc1cccc(OCC[N+](CC)(CC)CC)c1OCC[N+](CC)(CC)CC`, the efficacy is 15.9% (inactive).

Consider `O=C(OCC1(COC(=O)c2cccnc2)CCCC(COC(=O)c2cccnc2)(COC(=O)c2cccnc2)C1O)c1cccnc1`, for which the efficacy was -19.2% (inactive).
